Experimental data: the supplement of paper PMC9694430

Experiments:
Test in all cases: thermal shift delta Tm vs DMSO control; higher = stronger stabilization (binding)
Conditions in all cases: 12.5 µM; protein concentration 2 µM
LOC_OS01G01410-cb001 = test system: LOC_OS01G01410-cb001
Outline: (§1)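 Purified, E. coli-expressed rice kinase domain constructs were tested by differential scanning fluorimetry in 96-well plates: 19.5 μl of 2 μM kinase in 100 mM potassium phosphate pH 7.5, 150 mM NaCl, 10% glycerol, 5 × SYPRO Orange, plus compound in DMSO. Fluorescence was read from 25°C to 95°C at 0.05°C/s. Melting temperatures came from Boltzmann fits, and the shift is the triplicate mean relative to protein with DMSO alone.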

LOC_OS01G02750-cb003 = test system: LOC_OS01G02750-cb003
Outline: as §1

LOC_OS01G10900-cb004 = test system: LOC_OS01G10900-cb004
Outline: as §1

LOC_OS01G13800-cb001 = test system: LOC_OS01G13800-cb001
Outline: as §1

LOC_OS01G14860-cb001 = test system: LOC_OS01G14860-cb001
Outline: as §1

LOC_OS01G21960-cb002 = test system: LOC_OS01G21960-cb002
Outline: as §1

LOC_OS01G39600-cb002 = test system: LOC_OS01G39600-cb002
Outline: as §1

LOC_OS01G48390-cb002 = test system: LOC_OS01G48390-cb002
Outline: as §1

LOC_OS01G51400-cb002 = test system: LOC_OS01G51400-cb002
Outline: as §1

LOC_OS01G52050-cb004 = test system: T1, LOC_OS01G52050-cb004
T1 sequence (whole entry): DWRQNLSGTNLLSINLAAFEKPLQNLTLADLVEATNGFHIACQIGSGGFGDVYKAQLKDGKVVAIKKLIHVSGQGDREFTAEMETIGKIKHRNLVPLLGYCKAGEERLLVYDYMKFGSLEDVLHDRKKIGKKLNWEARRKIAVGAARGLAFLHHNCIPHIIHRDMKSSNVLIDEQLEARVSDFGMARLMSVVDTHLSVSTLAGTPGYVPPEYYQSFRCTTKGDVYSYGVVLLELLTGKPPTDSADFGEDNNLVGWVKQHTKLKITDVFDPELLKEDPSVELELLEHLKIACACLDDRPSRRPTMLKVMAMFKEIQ
Outline: as §1

LOC_OS01G57100-cb003 = test system: LOC_OS01G57100-cb003
Outline: as §1

LOC_OS01G60330-cb001 = test system: LOC_OS01G60330-cb001
Outline: as §1

LOC_OS01G60700-cb002 = test system: LOC_OS01G60700-cb002
Outline: as §1

LOC_OS01G63280-cb003 = test system: LOC_OS01G63280-cb003
Outline: as §1

LOC_OS01G67340-cb003 = test system: LOC_OS01G67340-cb003
Outline: as §1

LOC_OS01G70970-cb002 = test system: LOC_OS01G70970-cb002
Outline: as §1

LOC_OS02G07810-cb001 = test system: LOC_OS02G07810-cb001
Outline: as §1

LOC_OS02G08530-cb003 = test system: LOC_OS02G08530-cb003
Outline: as §1

LOC_OS02G14120-cb001 = test system: LOC_OS02G14120-cb001
Outline: as §1

LOC_OS02G17970-cb001 = test system: LOC_OS02G17970-cb001
Outline: as §1

| SMILES | thermal shift delta Tm (LOC_OS01G01410-cb001) [°C] | thermal shift delta Tm (LOC_OS01G02750-cb003) [°C] | thermal shift delta Tm (LOC_OS01G10900-cb004) [°C] | thermal shift delta Tm (LOC_OS01G13800-cb001) [°C] | thermal shift delta Tm (LOC_OS01G14860-cb001) [°C] | thermal shift delta Tm (LOC_OS01G21960-cb002) [°C] | thermal shift delta Tm (LOC_OS01G39600-cb002) [°C] | thermal shift delta Tm (LOC_OS01G48390-cb002) [°C] | thermal shift delta Tm (LOC_OS01G51400-cb002) [°C] | thermal shift delta Tm (LOC_OS01G52050-cb004) [°C] | thermal shift delta Tm (LOC_OS01G57100-cb003) [°C] | thermal shift delta Tm (LOC_OS01G60330-cb001) [°C] | thermal shift delta Tm (LOC_OS01G60700-cb002) [°C] | thermal shift delta Tm (LOC_OS01G63280-cb003) [°C] | thermal shift delta Tm (LOC_OS01G67340-cb003) [°C] | thermal shift delta Tm (LOC_OS01G70970-cb002) [°C] | thermal shift delta Tm (LOC_OS02G07810-cb001) [°C] | thermal shift delta Tm (LOC_OS02G08530-cb003) [°C] | thermal shift delta Tm (LOC_OS02G14120-cb001) [°C] | thermal shift delta Tm (LOC_OS02G17970-cb001) [°C] |
| --- | --- | --- | --- | --- | --- | --- | --- | --- | --- | --- | --- | --- | --- | --- | --- | --- | --- | --- | --- | --- |
| COc1cccc(-c2cc(=O)c3ccccc3o2)c1N | 1.2 | 0.8 | -0.05 | 0.1 | 0.1 | -0.03 | 0.91 | -0.01 | 0.02 | 0.01 | -0.23 | 0.99 | 0.39 | -0.2 | -0.8 | 0.32 | 0.94 | 0.37 | -0.3 | -0.31 |
| CCn1c(-c2nonc2N)nc2c(C#CC(C)(C)O)ncc(OC[C@H]3CCCNC3)c21 | 1.38 | 0.87 | 0.42 | 0.37 | 3.95 | 0.53 | 0.32 | 0.07 | 0.09 | 0.04 | 0.99 | 0.93 | 1.82 | -0.01 | -0.43 | 0.35 | 0.56 | 0.64 | 0.88 | -0.03 |
| Nc1ncnc2n[nH]c(Nc3ccc(F)cc3)c12 | 1.74 | 1.17 | 1.94 | -0.28 | 0.76 | 1.31 | 2.02 | 1.2 | 0.33 | 1.46 | 1 | 1.15 | 0.86 | 3.22 | 0.86 | 0.93 | 0.46 | 1.06 | 3.5 | 0.76 |
| Cc1cccc(CC(=O)N2CCc3c2ccc(-c2cn(C)c4ncnc(N)c24)c3F)n1 | 1.17 | 6.31 | 2.32 | -0.12 | 0.28 | 0.3 | 0.17 | -0.13 | 0.48 | 1.35 | 1.41 | 0.28 | 1.1 | 5.6 | 3.56 | 0.24 | 0.39 | 0.71 | 1.09 | 1.12 |
| COc1cccc(-n2c(=O)[nH]c3cc(Cl)n(-c4ccc(-c5cccc(OC)c5O)cc4)c3c2=O)c1 | 0.44 | 1.69 | -0.02 | 0.72 | 0.13 | 0.8 | -0.12 | 1.54 | 0.69 | 0.03 | 1.57 | 1.05 | 0.6 | 0.13 | 0.2 | 0.23 | 0.79 | 0.98 | 0.81 | 0.69 |
| CNC(=O)c1ccccc1Nc1cc(Nc2ccc(N3CCOCC3)cc2OC)ncc1C(F)(F)F | 0.48 | 1.23 | 0.53 | 1.17 | 1.05 | 1.09 | 0.34 | 0.58 | 0.74 | 5.73 | 2.14 | 0.41 | 1.89 | 0.52 | 3.13 | 10.3 | 0.91 | 3.96 | 9.46 | 2.18 |
